Shiga toxin inh: inhibitors of Shiga toxin in Vero cells; inhibition, % at 38.7 µM; 290,000 compounds, 9.2% hits; Vero cells, Shiga toxin protein synthesis inhibition reporter; in the data active means inhibition mostly above about 28%, no sharp cut-off; inactive means mostly below about 43%
CHX counter: affects cycloheximide protein synthesis inhibition readout, counter-screen | cell reporter, cycloheximide protein synthesis inhibition counterscreen | max response, % | 300,000 compounds, 12% hits | AID 2314; in the data active means max response mostly above about 13%, no sharp cut-off; inactive means mostly below about 14%; further: read at 38.3 µM for the half of the compounds with a filed dose
MARV entry inh: inhibitors of Marburg virus binding or cell entry; Marburg virus pseudotyped entry inhibition, cell reporter; AID 540276; 300,000 compounds, 1.8% hits; Potency, µM (top dose mostly 37.8 µM), most hits filed as inhibitors; calls by dose curve; tested in HEK293 cells
AMA1 RON2 block: disrupts binding of P. falciparum AMA1 to RON2. AlphaScreen AMA1-biotinylated RON2 peptide binding. Potency, µM (top dose mostly 58.2 µM), most hits filed as inhibitors. 360,000 compounds, 0.2% hits. AID 720542; active means well fitted inhibition curve with a large enough effect; inconclusive means small, poorly fitted or top-dose-only effect; inactive means no such curve, though single readings can be large or run the other way; further: nearly all actives have a fitted effect of over 45% in size
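AMA1 (3D7) with his tag at 25 nM final met compounds first, then biotinylated RON2 peptide at 25 nM; detection used donor plus acceptor beads, 10 µg/mL apiece, read by AlphaScreen after 30 min at room temperature.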
Lassa entry inh: inhibitors of Lassa virus binding or cell entry; Lassa virus pseudotype entry inhibition, cell reporter; Potency, µM (highest dose often 37.9 µM), hits mostly inhibitors; 300,000 compounds, 1.2% hits; AID 540256; calls by dose curve; tested in HEK293 cells; further: nearly all actives have a fitted effect of over 50% in size
A number is an active result; n = inactive; u = inconclusive; x = not tested or not shown; [ ] = another dose, or the depositor's remark. The full list was thinned out, with hits kept by preference.

SMILES | Shiga toxin inh | CHX counter | MARV entry inh | AMA1 RON2 block | Lassa entry inh
C/C(=N\NS(=O)(=O)c1ccc([N+](=O)[O-])cc1)c1ccc(NC(=O)c2ccco2)cc1 | n | 25 | n | n | x
Cc1cc(C)cc(NC(=O)c2sc3nc[nH]c(=O)c3c2C)c1 | x | x | x | x | n
CN(C)CCNC(=O)c1ccc(COc2ccc(Cl)cc2Cl)cc1 | n | n | 8.2µM | n | u
Cc1nc(-c2ccccc2)sc1C(=O)NN | n | n | n | n | n
COc1cccc2sc(NNC(=O)C3=COCCO3)nc12 | 86.8 | 40.3 | n | n | u
O=C(CC(c1ccco1)S(=O)(=O)c1ccccc1)c1ccccc1 (centres undefined) | 110.0 | 41.6 | n | n | u
COc1ccc(Nc2c(-c3ccc(F)cc3)nc3nc(C)cc(C)n23)cc1 | x | x | x | n | x
CCCCOc1ccc(CN(C)c2ncnc(N)n2)cc1 | 32.5 | 15.1 | n | n | n
Cc1nc2ccccc2c2oc(C(=O)NCC3COc4ccccc4O3)cc12 (centres undefined) | n | n | u | n | 20.6µM
Cn1c(-c2ccccc2)nc2cnccc21 | n | n | x | n | x
Cc1ccc(NC(=O)NN2CCOCC2)cc1 | n | 16 | x | n | x
COc1ccc(/C=N/NC(=O)c2ccccc2O)cc1CN1CCOCC1 | n | n | n | n | n
CC1Cc2ccccc2N1C(=S)Nc1ccc(S(N)(=O)=O)cc1 (centres undefined) | n | n | n | n | u
COc1cccc(/C=C/c2ccccn2)c1O | 110 | 50 | x | n | x
Cc1ccccc1CNC(=O)Nc1ccc2c(c1)N(C)C(=O)c1ccccc1S2 | x | x | n | x | n
O=C(Nc1nnc(S(=O)(=O)N2CCCc3ccccc32)s1)c1ccc(Cl)cc1 | x | x | x | x | n
O=C(NCC(=O)N1CCN(S(=O)(=O)c2ccccc2)CC1)c1ccc2ccccc2c1 | x | x | n | n | n
Cc1cccc(C(=O)NNC(=O)c2ccc(Br)cc2)c1 | n | n | n | n | n
CCc1ccc(C(=O)NNc2ccc(Cl)cc2)cc1 | 59 | 48 | x | n | x
O=C(N/N=C/c1ccncc1)c1ccncc1 | x | x | n | n | u
C=CCNC(=O)C1CC(=O)N(c2ccc(OCC(=O)Nc3ccc(C)cc3)cc2)C1 (centres undefined) | n | n | n | n | n
N#CC(C#N)=C(Nc1ccc(F)cc1)SCc1cccc(F)c1 | n | n | 7.1µM | n | 13µM
COc1ccc(-c2nnn(CC(=O)c3ccccc3)n2)cc1OC | n | n | n | n | n
CCOC(=O)N/N=C(\C)c1ccc(C)c([N+](=O)[O-])c1 | n | 16 | u | n | n
COC(=O)c1ccccc1NC(=O)c1sc2nc(C)cc(C)c2c1NC(=O)c1ccccc1Cl | x | x | u | x | n
SMILES | Shiga toxin inh | CHX counter | MARV entry inh | AMA1 RON2 block | Lassa entry inh
COc1ccc(C(CNC(=O)c2oc3c(Cl)cccc3c2C)N2CCCC2)cc1 (centres undefined) | x | x | u | n | u
Cc1ccc(NC(=S)c2ccc3ccccc3n2)c(C)c1 | 85.1 | 29.7 | n | n | u
Cn1c(N/N=C/c2c[nH]c3ccccc23)nc2ccccc21 | 167 | 45 | u | u | u
CCOC(=O)c1sc(=NC(=O)COc2ccccc2)n(C)c1C | n | n | n | n | n
O=C(c1ccc2c(=O)n3c(nc2c1)CCCCC3)N1CCCCC1 | n | 21 | n | n | n
O=C(Nc1cccc2ccccc12)c1ccc(OC(=S)N2CCOCC2)cc1 | 103 | 55 | 2.6µM | n | 1.5µM
Cc1cccc(NC(=O)c2ccc(Cl)nc2)n1 | n | n | n | n | n
O=C(Cn1c(O)c(/C=C2\C=Nc3ccccc32)sc1=O)N1CCOCC1 | n | n | x | n | x
O=C(CNc1ccccc1Cl)N/N=C1\CCCc2ccccc21 | n | n | x | n | x
COc1ccc2cc(C(=O)OC(C)C)sc(=O)c2c1OC | 30 | 14 | n | n | u
COc1ccc(NC(=O)CN2C(=O)NC(C)(C3CC3)C2=O)cc1S(=O)(=O)N1CCOCC1 (centres undefined) | x | x | x | n | x
CNC(=S)NNC(=O)c1cn(C)nc1C | n | n | u | n | n
Cc1ccc(Nc2nc(C(=O)N3CCC(C(=O)N4CCN(C)CC4)CC3)cs2)cc1 | n | 19 | u | n | u
c1ccc2sc(-n3cc(C4CCCCC4)nn3)nc2c1 | x | x | x | n | x
C=CCN1C(=O)CC[C@@]23C1=NC(C(=O)OC)=C(C(=O)OC)[C@@H]2N(C)c1ccccc13 | x | x | n | x | x
O=C(Nc1ccccc1)Nc1cccc(Cl)c1 | 106.9 | 55.6 | n | n | n
COc1ccc(-c2cc(=O)c3c(O)c(OC)c(O)cc3o2)cc1 | 45 | 37 | x | n | x

Screening data deposited in PubChem BioAssay by National Center for Advancing Translational Sciences (NCATS).
